Shown are actives, neighbours in structure and some others; about 4.7% of the full set was active somewhere.
D1 antag = human D1 dopamine receptor antagonism | P21728 | activity change, negative = inhibition, % at 10 µM | HEK293 TREx D1 cells, calcium flux, dopamine EC80; stronger effect = lower value | actives 3.2% (n = 360,000); in the data active = activity change below about -30%; also: % is scaled to controls: 0 for no effect and ±100 for the full control effect
Target sequence (P21728 whole entry, looked up): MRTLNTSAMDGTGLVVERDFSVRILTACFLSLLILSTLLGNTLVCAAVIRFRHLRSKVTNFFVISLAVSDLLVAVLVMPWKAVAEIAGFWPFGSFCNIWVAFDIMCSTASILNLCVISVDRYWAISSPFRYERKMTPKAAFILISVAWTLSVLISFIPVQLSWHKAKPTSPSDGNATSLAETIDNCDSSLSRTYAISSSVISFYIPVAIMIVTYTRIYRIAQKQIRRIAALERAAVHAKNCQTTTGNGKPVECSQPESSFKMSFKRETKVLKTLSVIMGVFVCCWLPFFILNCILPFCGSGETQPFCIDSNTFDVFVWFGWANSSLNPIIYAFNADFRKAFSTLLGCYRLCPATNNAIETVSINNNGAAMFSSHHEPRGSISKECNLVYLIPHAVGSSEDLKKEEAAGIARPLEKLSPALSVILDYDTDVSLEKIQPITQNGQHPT
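Tetracycline-induced HEK293 T-REx cells with force-coupled D1 receptor were loaded with a no-wash calcium dye. Compound was added after a 10 s baseline and read kinetically for 180 s; EC80 dopamine was then added and calcium flux followed another 180 s.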
TRHR ag = agonists of human TRH receptor; P34981; TRHR cells, calcium flux fluo-8, FDSS agonist mode; activation, % at 2 µM; actives 0.18% (n = 360,000); AID 493084; also: 0% is about no effect
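TRHR-expressing cells loaded with fluo-8 calcium dye; 23 nL library compound pin-transferred, kinetic FDSS fluorescence (Ex 480/Em 530) recorded about 180 s for agonist-induced calcium release, before a 10 nM TRH EC20 addition for potentiator mode.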
D1 potentiator = enhances dopamine response at the human D1 receptor. P21728. HEK293 TREx D1 cells, calcium flux, dopamine EC20 potentiation. potentiation, % at 10 µM. actives 0.036% (n = 360,000); in the data active = potentiation above about 30%; also: 0% is about no effect
TRHR PAM = allosterically enhances the human TRH receptor; actives 0.66% (n = 360,000); enhancement, % at 2 µM; TRHR cells, fluo-8 calcium fluorescence, EC20 TRH enhancement; in the data active = enhancement above about 30%; also: 0% is about no effect
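TRHR-expressing cells loaded with fluo-8 calcium dye were read kinetically (ex 480/em 530) during compound addition, then stimulated with an EC20 of TRH (10 nM final). Enhancement of the Gq-mediated intracellular calcium response was scored.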
D1 ag = human D1 receptor agonism | activation, % at 2 µM | actives 1% (n = 360,000) | P21728 | HEK293 T-REx D1 cells, calcium flux, agonist mode; also: 0% is about no effect
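Agonism was scored from calcium flux recorded over 180 s (1 read/s) after pintool compound addition, following a 10-cycle baseline. Cells were inducible force-coupled HEK293 TREx D1, plated overnight at 30 C and loaded with no-wash calcium dye.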
An asterisk follows results filed as active. Rule as the data show it, unless noted: active = activation above about 30%; inactive = the rest.

For O=C(Cn1ccc(NC(=O)OCc2ccccc2)nc1=O)NCc1ccc2c(c1)OCO2 the results were TRHR ag 0, D1 potentiator -2, TRHR PAM -14 and D1 ag -3.
`COC(=O)c1ccc(OC(=O)c2cccnc2)cc1` gave D1 antag -1, TRHR ag 0, D1 potentiator -3, TRHR PAM 0 and D1 ag 4.
COc1cc2c(cc1OC)C(c1cccs1)N(C(=O)c1cccnc1)CC2 (centres undefined) was read as D1 antag -9, TRHR ag 0, D1 potentiator -5, TRHR PAM 1 and D1 ag 0.
For CCN(C(=O)c1cc2c(s1)-c1c(C)cccc1OC2)c1ccccc1F the results were D1 antag 17, TRHR ag 0, D1 potentiator -3, TRHR PAM 2 and D1 ag 8.
Cc1c(C(=O)NCC2COc3ccccc3O2)oc2ccc(S(=O)(=O)N3CC(C)CC(C)C3)cc12 (centres undefined) was read as D1 antag -31*, TRHR ag 1, D1 potentiator -3, TRHR PAM -1 and D1 ag 3.
For CCOC(=O)N1CCC(NC(=O)CS(=O)Cc2nc(-c3ccc(Cl)cc3)oc2C)CC1 (centres undefined) the results were D1 antag -14, TRHR ag -1, D1 potentiator -5, TRHR PAM -3 and D1 ag 0.
For Cc1ccc(S(=O)(=O)NCCc2nnc3ccc(SCC(=O)Nc4c(C)cc(C)cc4C)nn23)cc1 the results were D1 antag 5, TRHR ag 0, D1 potentiator 1, TRHR PAM -1 and D1 ag -1.
O=C(c1ccccc1)c1nn(-c2cccc(Cl)c2)c2nc(-c3ccccc3)cc(=O)n12 was read as D1 antag -74*, TRHR ag -2, D1 potentiator 1, TRHR PAM 6 and D1 ag 1.
For O=C(NC1CC2CCCC(C1)N2C(=O)Nc1cccc(F)c1)C1CC1 (centres undefined) the results were D1 antag -7, TRHR ag 0, D1 potentiator 1, TRHR PAM 2 and D1 ag 1.
For Cc1cccc(OCC(=O)Nc2ccc3c4c(cccc24)CC3)c1C the results were D1 antag -47*, TRHR ag 0, D1 potentiator 2, TRHR PAM 23 and D1 ag 3.
`CCOC(=O)c1noc2nc(C)n(Cc3cccc(C#N)c3)c(=O)c12` gave D1 antag 0, TRHR ag 0, D1 potentiator -2, TRHR PAM -4 and D1 ag 0.
Cc1cccc(-c2nc3c4ccccc4n(Cc4cccc(Cl)c4)c(=O)n3n2)c1 was read as D1 antag -1, TRHR ag 1, D1 potentiator -4, TRHR PAM -6 and D1 ag 3.
c1ccc(CNc2nc(N3CCN(Cc4ccccc4)CC3)nc3ccccc23)cc1 was read as D1 antag -35*, TRHR ag 0, D1 potentiator -14, TRHR PAM 0 and D1 ag 8.
`Cc1ccc(OCC(=O)Nc2ccc3nc(SCC(=O)N4CCc5ccccc54)sc3c2)cc1` gave D1 antag -35*, TRHR ag -1, D1 potentiator 4, TRHR PAM 5 and D1 ag 0.
Screening Cc1cccc(CNC(=O)C2CCN(c3nc4ccc(Cl)cc4[nH]3)CC2)c1 returned D1 antag 11, TRHR ag -1, D1 potentiator -1, TRHR PAM -2 and D1 ag 42*.
`CC(C)(C)C(=O)Cn1nc(Cl)nc1Cl` gave D1 antag 2, TRHR ag 1, D1 potentiator -2, TRHR PAM 32* and D1 ag 5.
CCCCS(=O)(=O)N1CCC(C(=O)NCC2CCCO2)CC1 (centres undefined) was read as D1 antag -13, TRHR ag 3, D1 potentiator -5, TRHR PAM -8 and D1 ag 1.
Nc1cc(S(=O)(=O)Nc2cc(Cl)ccc2Cl)ccc1N1CCCC1 was read as D1 antag -33*, TRHR ag -1, D1 potentiator -10, TRHR PAM 6 and D1 ag 4.
`O=C(NCCCN1CCOCC1)c1c(O)c2cc(Br)cc(Br)c2[nH]c1=O` gave D1 antag -36*, TRHR ag 0, D1 potentiator -2, TRHR PAM -3 and D1 ag 4.
Screening COC(=O)c1ccc(/C=N/NC(=O)C2CC(=O)N(c3ccc(OC)cc3)C2)cc1 (centres undefined) returned D1 antag 24, TRHR ag -1, D1 potentiator -2, TRHR PAM -4 and D1 ag 1.
Screening CSc1ccccc1OCc1cc(C(=O)NCc2cccc(C)n2)no1 returned D1 antag -5, TRHR ag 0, D1 potentiator -9, TRHR PAM 0 and D1 ag 2.
For CCC(=O)c1c[nH]c(C(=O)N2CCN(c3ccccc3)CC2)c1 the results were D1 antag -3, TRHR ag 1, D1 potentiator -1, TRHR PAM 2 and D1 ag 1.
Screening Nc1cc(S(=O)(=O)Nc2ccccc2Cl)ccc1N1CCOCC1 returned D1 antag -26, TRHR ag 1, D1 potentiator 1, TRHR PAM 3 and D1 ag 6.
Screening O=C(Nc1ccc2ccccc2c1)c1ccccc1O returned D1 antag -34*, TRHR ag 4, D1 potentiator -3, TRHR PAM -16 and D1 ag 22.
COc1cccc(CNS(=O)(=O)c2cc3[nH]c(=O)c(=O)[nH]c3cc2C)c1 was read as D1 antag 1, TRHR ag 0, D1 potentiator 7, TRHR PAM 31* and D1 ag 2.
For COc1ccc(OC)c(NC(=O)COC(=O)c2ccc(-n3cnnn3)cc2)c1 the results were D1 antag 0, TRHR ag 0, D1 potentiator -1, TRHR PAM -2 and D1 ag 2.
Screening CC(C)CC(=O)Nc1nnc(S(=O)(=O)N(C)Cc2ccc(Cl)cc2)s1 returned D1 antag 2, TRHR ag 0, D1 potentiator -3, TRHR PAM 5 and D1 ag 4.
For CCOc1ccc(C2NC(=O)Cc3cc(OC)c(OC)cc32)cc1 (centres undefined) the results were D1 antag 18, TRHR ag 0, D1 potentiator -2, TRHR PAM 4 and D1 ag 2.
For O=S(=O)(Nc1cc(Cl)ccc1-n1cncn1)c1cc(Br)ccc1Br the results were D1 antag -33*, TRHR ag 1, D1 potentiator -10, TRHR PAM -5 and D1 ag 21.
Screening O=C(CCS(=O)(=O)c1ccc(Br)s1)Nc1ccccc1Br returned D1 antag -6, TRHR ag 0, D1 potentiator -7, TRHR PAM 0 and D1 ag 7.

Screens: PubChem BioAssay, National Center for Advancing Translational Sciences (NCATS)
